The other results are listed elsewhere or left out. Results filed as inconclusive are left out. Calls of active or inactive are those of the source. Calls come from the whole dose curve; as a rule, active = well fitted inhibition curve with a large enough effect; inconclusive = small, poorly fitted or top-dose-only effect; inactive = flat fitted curve, though single readings scatter.
Molecular target: Dual specificity protein kinase CLK4 (Homo sapiens) (UniProt Q9HAZ1)
Assay: Confirmation Assay for Inhibitors of CDC-like Kinase 4 (Kinase-Glo Assay): SAR round 2
Conditions: recombinant Clk4, Kinase-Glo ATP luminescence, 4.5 h
Experimental: NIH Molecular Libraries Probe Production Centers Network [MLPCN] NIH Chemical Genomics Center [NCGC] MLPCN Grant: 1R03MH084827-01 Assay Submitter (PI): Tom Misteli NCGC Assay Overview: Clk4 (Invitrogen, cat# PV3839) was assayed using ATP and the RS repeat peptide (AnaSpec cat # 61722) as substrates. Following the Clk4 reaction, the remaining ATP levels were detected using Promega Kinase-Glo technology wherein the remaining ATP from the kinase reaction is detected using Ultra-Glo luciferase and D-luciferin which generates a bioluminescence signal from the ATP. The positive control for the assay was TG003 (Sigma-Aldrich, cat# 300801-52-9) which has been described as an inhibitor of Clk 4[1].
NCGC Assay Protocol Summary: Two uL/well of substrate-buffer solution (100 uM RS peptide, 1 uM ATP, 25 mM Tris pH7.5, 10 mM MgCl2, 0.5 mM EGTA, 2.5 mM DTT, 0.01% Triton X-100 final concentration) was dispensed into 1536-well, assay plates (Greiner, solid white medium-binding plates) with Aurora Discovery BioRAPTR Flying Reagent Dispenser (FRD; Beckton-Dickenson). Using a Kalypsys pin tool equipped with a 1536-pin tool, 23 nL of compound solution was transferred to the assay plate. […] Luminescence was detected with the ViewLux plate reader (Perkin Elmer, Waltham, MA) after 5 min incubation using a 5 second exposure time and 2x binning.

Sequence of Dual specificity protein kinase CLK4 (Homo sapiens) (Q9HAZ1 whole entry, looked up): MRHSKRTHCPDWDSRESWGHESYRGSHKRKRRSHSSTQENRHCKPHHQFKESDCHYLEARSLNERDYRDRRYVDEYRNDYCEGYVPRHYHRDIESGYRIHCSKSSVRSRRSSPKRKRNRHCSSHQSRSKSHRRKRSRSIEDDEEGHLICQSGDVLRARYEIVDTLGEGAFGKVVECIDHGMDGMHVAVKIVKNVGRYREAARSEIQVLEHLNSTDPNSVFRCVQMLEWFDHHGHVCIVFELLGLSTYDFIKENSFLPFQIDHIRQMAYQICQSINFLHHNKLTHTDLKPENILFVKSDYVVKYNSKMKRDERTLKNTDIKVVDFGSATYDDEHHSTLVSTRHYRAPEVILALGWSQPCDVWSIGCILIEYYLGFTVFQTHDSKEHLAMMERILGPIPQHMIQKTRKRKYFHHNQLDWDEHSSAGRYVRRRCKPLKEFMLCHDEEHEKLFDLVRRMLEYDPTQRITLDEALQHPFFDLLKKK

Compound	Potency
c1nc(N2CCOCC2)c2cc(-c3ccc4c(c3)OCO4)ccc2n1	104 nM (active)
